Measurements published in PubChem BioAssay (EPA / NIEHS).
Values joined by “and” are separate entries in the source; they are usually repeats but may differ in a detail not shown here. Equal values may be shown once. Records with an inconclusive call do not appear. Where a structure was tested more than once in an assay, its records may differ in their call. Active and inactive are the calls of the source. The calls were made as follows, unless noted: active = hit-call score of the fitted dose curve at least 0.9, where 1 is the maximum; inactive = score below 0.9.

Tests used:
[1] = molecular target: Myc proto-oncogene protein (Homo sapiens) (UniProt P01106); experiment: ATG_Myc_CIS: Attagene CIS-FACTORIAL HepG2 Assay for human Myelocytomatosis (Myc) Proto-Oncogene Transcription Factor (AID 2282990); settings: HepG2, Attagene cis-reporter transcription factor activity; actives raise or lower the signal
Chain of Myc proto-oncogene protein (Homo sapiens) (P01106 whole entry, looked up): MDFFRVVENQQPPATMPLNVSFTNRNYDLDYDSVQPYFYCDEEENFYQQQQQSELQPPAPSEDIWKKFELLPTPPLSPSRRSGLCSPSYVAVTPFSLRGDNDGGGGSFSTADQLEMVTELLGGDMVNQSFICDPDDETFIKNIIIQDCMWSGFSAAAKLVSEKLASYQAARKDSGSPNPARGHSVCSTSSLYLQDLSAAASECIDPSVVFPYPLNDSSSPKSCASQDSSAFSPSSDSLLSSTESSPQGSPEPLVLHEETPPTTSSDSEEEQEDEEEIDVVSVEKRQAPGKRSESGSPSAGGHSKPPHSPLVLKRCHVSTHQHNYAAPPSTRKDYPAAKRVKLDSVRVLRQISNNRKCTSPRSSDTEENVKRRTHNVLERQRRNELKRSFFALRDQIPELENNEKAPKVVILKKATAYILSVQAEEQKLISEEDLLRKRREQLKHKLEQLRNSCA
In short: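 DMSO-normalised, bidirectionally fitted reporter mRNA signal. HepG2 cells transfected with cis reporter constructs, treated 24 h; transcripts detected by RT-PCR, 6-FAM primer extension and CE.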

[2] = ATG_NF_kB_CIS: Attagene CIS-FACTORIAL HepG2 Assay for human Nuclear Factor Kappa B (NF-kB) (AID 2282991); settings: HepG2 Attagene cis-factorial NF-kB reporter mRNA; actives raise or lower the signal
In short: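 HepG2, transient multi-reporter transfection, cis promoter elements (endogenous TFs). 24 h exposure. Total RNA → RT → PCR → 6-FAM label → HpaI → CE. Gain/loss vs DMSO.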

[3] = ATG_NRF2_ARE_CIS: Attagene CIS-FACTORIAL HepG2 Assay for human Nuclear Factor Erythroid 2 Related Factor 2 (NFR2) response to Antioxidant Response Elements (ARE) (AID 2282992); settings: HepG2 Attagene ARE/NRF2 reporter, transcription factor activity; actives raise or lower the signal;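 as to AC50: reporter mRNA level measured by RT-PCR and capillary electrophoresis fluorescence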
In short: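 Endogenous transcription factor activity in human liver HepG2 cells is tracked via a cis-element-driven reporter within a multiplexed set. mRNA induction is read by RT-PCR and capillary electrophoresis after 24 h, with DMSO as baseline.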

[4] = ATG_Oct_MLP_CIS: Attagene CIS-FACTORIAL HepG2 Assay for human Octamer-Binding Transcription Factor (Oct) (AID 2282993); settings: HepG2 Attagene cis-factorial Oct reporter, mRNA; actives raise or lower the signal
In short: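 Read-out: reporter mRNA via RT-PCR plus capillary electrophoresis of 6-FAM-labelled fragments. Transiently transfected HepG2, 24 h exposure, endogenous TF activity on cis elements. Gain or loss of signal fitted relative to DMSO.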

[5] = molecular target: Cellular tumor antigen p53 (Homo sapiens) (UniProt P04637); experiment: ATG_p53_CIS: Attagene CIS-FACTORIAL HepG2 Assay for human p53 Transcription Factor (AID 2282994); settings: HepG2 p53 cis-element reporter, Attagene mRNA; actives raise or lower the signal
In short: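 Steps: transfect HepG2 with multiplexed cis reporter constructs; dose chemicals 24 h; extract RNA, reverse-transcribe, PCR-amplify reporter sequences; FAM-label, HpaI-digest, resolve fragments by CE. Activity fitted both directions relative to DMSO.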

[6] = BSK_3C_TissueFactor: BioMAP Diversity Plus: 3C Assay for Tissue Factor Biomarker Activity (AID 2282997); settings: BioMAP 3C HUVEC, tissue factor biomarker readout; actives raise or lower the signal
In short: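 After a 24 h chemical exposure of primary human umbilical vein endothelial cells, Tissue Factor levels were quantified by ELISA.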

[7] = BSK_3C_uPAR: BioMAP Diversity Plus: 3C Assay for Urokinase-type plasminogen activator receptor (uPAR) Biomarker Activity (AID 2282998); settings: BioMAP 3C HUVEC, uPAR biomarker ELISA; actives raise or lower the signal
In short: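 HUVEC primary cells; 24 h post-dose; uPAR by ELISA; gain or loss of signal fitted bidirectionally vs DMSO baseline.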

[8] = BSK_4H_Eotaxin3: BioMAP Diversity Plus: 4H Assay for Eotaxin 3 Biomarker Activity (AID 2283000); settings: primary human endothelial cells (HUVEC); actives raise or lower the signal
In short: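 Chemicals were added to human umbilical vein endothelium cultures, and Eotaxin-3 was quantified by ELISA at 24 h. Values were derived by bidirectional fitting with DMSO serving as negative control and activity baseline.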

[9] = molecular target: human Peroxisome Proliferator-activated Receptor alpha (PPARa), PPARA (gene 5465) (UniProt Q07869); experiment: ATG_PPARa_TRANS: Attagene TRANS-FACTORIAL HepG2 Assay for human Peroxisome Proliferator-activated Receptor alpha (PPARa) (AID 2283001; active = hit-call score of the fitted dose curve at least 0.9, where 1 is the maximum;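 as to AC50: potency for gain of reporter signal over DMSO so agonist or activator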)
Chain of human Peroxisome Proliferator-activated Receptor alpha (PPARa), PPARA (gene 5465) (Q07869 whole entry, looked up, the tested form may be a part): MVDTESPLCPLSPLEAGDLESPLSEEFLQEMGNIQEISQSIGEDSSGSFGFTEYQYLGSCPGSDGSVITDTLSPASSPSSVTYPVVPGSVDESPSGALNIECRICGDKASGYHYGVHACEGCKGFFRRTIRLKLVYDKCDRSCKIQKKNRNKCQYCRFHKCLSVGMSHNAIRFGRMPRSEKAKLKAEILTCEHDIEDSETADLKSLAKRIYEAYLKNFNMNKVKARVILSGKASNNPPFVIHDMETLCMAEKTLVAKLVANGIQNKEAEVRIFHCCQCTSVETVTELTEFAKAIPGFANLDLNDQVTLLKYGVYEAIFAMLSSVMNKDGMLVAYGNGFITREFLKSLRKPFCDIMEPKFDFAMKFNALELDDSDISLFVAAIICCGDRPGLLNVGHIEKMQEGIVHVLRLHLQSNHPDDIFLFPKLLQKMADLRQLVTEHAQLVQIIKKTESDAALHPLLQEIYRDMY
In short: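 Exposure: 24 h, transiently transfected HepG2 cells. Endpoint: GAL4-UAS reporter mRNA, RT-PCR with capillary electrophoresis fluorescence. Baseline: DMSO; increases fitted.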

[10] = molecular target: human Peroxisome Proliferator-activated Receptor delta (PPARd), PPARD (gene 5467) (UniProt Q03181); experiment: ATG_PPARd_TRANS: Attagene TRANS-FACTORIAL HepG2 Assay for human Peroxisome Proliferator-activated Receptor delta (PPARd) (AID 2283002; active = hit-call score of the fitted dose curve at least 0.9, where 1 is the maximum)
Chain of human Peroxisome Proliferator-activated Receptor delta (PPARd), PPARD (gene 5467) (Q03181 whole entry, looked up, the tested form may be a part): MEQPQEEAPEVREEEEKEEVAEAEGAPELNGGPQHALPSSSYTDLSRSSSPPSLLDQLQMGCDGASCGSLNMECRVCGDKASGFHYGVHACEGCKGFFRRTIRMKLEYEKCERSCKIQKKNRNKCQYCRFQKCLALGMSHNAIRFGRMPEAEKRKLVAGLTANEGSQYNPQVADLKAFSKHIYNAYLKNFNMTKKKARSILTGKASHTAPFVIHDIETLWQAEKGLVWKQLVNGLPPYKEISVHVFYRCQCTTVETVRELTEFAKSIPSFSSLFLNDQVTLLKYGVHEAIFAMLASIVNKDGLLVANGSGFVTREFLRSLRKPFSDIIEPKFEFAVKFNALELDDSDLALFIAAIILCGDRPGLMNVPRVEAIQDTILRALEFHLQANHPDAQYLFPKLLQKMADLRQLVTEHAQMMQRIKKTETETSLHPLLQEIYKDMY
In short: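 Measured quantity: GAL4-UAS reporter transcript induction in HepG2 after 24 h chemical dosing, with NR-Gal4 chimeras supplied by transient transfection. Detection by RT-PCR and capillary electrophoresis; upward fit against DMSO.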

[11] = read-out: Intercellular Adhesion Molecule 1 (ICAM1), ICAM1 (gene 3383); experiment: BSK_3C_ICAM1: BioMAP Diversity Plus: 3C Assay for Intercellular Adhesion Molecule 1 (ICAM1) Biomarker Activity (AID 2283003); settings: primary human endothelial cells (HUVEC); actives raise or lower the signal
In short: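 ELISA read-out of ICAM-1; HUVEC (primary human), 3C system, 24 h post-dosing; bidirectional fit vs DMSO baseline.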

[12] = BSK_3C_Proliferation: Cell Proliferation Assessment in the BioMAP Diversity Plus: 3C Assay (AID 2283006); settings: primary human endothelial cells (HUVEC);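 as to AC50: potency may reflect either rise or fall in cell number versus DMSO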
In short: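 HUVEC, sub-confluent; 48 h chemical exposure; 10% TCA fix, 0.1% SRB stain, A560 total protein. Gain or loss of signal fitted both directions vs DMSO control.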

[13] = molecular target: Peroxisome proliferator-activated receptor gamma (Homo sapiens) (UniProt P37231); experiment: ATG_PPARg_TRANS: Attagene TRANS-FACTORIAL HepG2 Assay for human Peroxisome Proliferator-activated Receptor-gamma (PPARg) (AID 2283007; active = hit-call score of the fitted dose curve at least 0.9, where 1 is the maximum)
Chain of Peroxisome proliferator-activated receptor gamma (Homo sapiens) (P37231 whole entry, looked up): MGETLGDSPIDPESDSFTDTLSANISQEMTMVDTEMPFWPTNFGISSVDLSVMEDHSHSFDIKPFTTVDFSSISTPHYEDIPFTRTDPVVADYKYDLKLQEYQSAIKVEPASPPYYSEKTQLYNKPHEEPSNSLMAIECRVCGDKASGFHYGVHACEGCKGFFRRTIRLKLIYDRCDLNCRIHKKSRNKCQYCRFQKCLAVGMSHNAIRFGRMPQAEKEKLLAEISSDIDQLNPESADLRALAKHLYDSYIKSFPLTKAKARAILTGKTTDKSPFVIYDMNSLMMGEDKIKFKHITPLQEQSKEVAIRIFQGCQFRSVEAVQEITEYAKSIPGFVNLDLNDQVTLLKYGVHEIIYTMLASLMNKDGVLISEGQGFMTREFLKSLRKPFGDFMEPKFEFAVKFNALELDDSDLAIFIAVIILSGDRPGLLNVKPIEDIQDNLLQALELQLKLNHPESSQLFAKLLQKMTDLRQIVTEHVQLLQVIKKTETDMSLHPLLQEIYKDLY
In short: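 Multiplexed reporter transcription units in HepG2, 24 h dosing, reporter transcripts quantified by fluorescent RT-PCR and capillary electrophoresis. Increase over DMSO scored.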

[14] = molecular target: Nuclear receptor subfamily 1 group I member 2 (Homo sapiens) (UniProt O75469); experiment: ATG_PXR_TRANS: Attagene TRANS-FACTORIAL HepG2 Assay for human Pregnane X Receptor (PXR) (AID 2283008; active = hit-call score of the fitted dose curve at least 0.9, where 1 is the maximum)
Chain of Nuclear receptor subfamily 1 group I member 2 (Homo sapiens) (O75469 whole entry, looked up, the tested form may be a part): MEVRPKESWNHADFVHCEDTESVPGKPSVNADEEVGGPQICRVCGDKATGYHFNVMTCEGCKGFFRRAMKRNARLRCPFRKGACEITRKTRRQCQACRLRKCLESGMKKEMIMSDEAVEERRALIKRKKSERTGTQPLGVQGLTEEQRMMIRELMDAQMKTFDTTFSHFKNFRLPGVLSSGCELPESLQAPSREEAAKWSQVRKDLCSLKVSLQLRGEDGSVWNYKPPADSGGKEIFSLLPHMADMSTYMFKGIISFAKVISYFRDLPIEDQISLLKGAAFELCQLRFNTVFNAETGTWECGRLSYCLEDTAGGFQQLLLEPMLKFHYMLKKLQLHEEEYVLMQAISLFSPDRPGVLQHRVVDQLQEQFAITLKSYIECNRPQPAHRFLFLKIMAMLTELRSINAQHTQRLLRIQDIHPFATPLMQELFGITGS
In short: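 HepG2 transfected (FuGene 6) with GAL4-UAS reporter units + PXR-Gal4 chimera; dosed 24 h. Total RNA → oligo(dT) RT → PCR → 6-FAM primer extension → HpaI cut → CE. Gain-of-signal vs DMSO.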

[15] = molecular target: human Retinoic Acid Receptor gamma (RARg), RARG (gene 5916) (UniProt P13631); experiment: ATG_RARg_TRANS: Attagene TRANS-FACTORIAL HepG2 Assay for human Retinoic Acid Receptor gamma (RARg) (AID 2283009; active = hit-call score of the fitted dose curve at least 0.9, where 1 is the maximum;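 as to AC50: AC50 is for reporter induction above DMSO meaning RARg activation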)
Chain of human Retinoic Acid Receptor gamma (RARg), RARG (gene 5916) (P13631 whole entry, looked up, the tested form may be a part): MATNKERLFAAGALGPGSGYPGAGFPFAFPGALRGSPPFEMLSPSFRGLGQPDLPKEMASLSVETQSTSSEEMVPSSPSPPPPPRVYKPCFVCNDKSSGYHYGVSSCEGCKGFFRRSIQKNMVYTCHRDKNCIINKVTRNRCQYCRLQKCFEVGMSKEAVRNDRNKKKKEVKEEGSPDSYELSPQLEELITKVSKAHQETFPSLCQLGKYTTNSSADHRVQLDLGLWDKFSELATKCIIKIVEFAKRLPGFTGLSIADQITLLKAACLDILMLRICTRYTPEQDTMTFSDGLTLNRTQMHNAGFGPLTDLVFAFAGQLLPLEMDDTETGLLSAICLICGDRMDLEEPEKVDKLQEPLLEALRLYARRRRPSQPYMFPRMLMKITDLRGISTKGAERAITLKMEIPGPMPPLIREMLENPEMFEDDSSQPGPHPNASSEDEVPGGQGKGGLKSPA
In short: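 Readout: reporter transcript levels via RT-PCR, 6-FAM primer-extension labelling, HpaI digestion and capillary electrophoresis. Cells: HepG2 carrying transfected RARg-GAL4 chimera plus UAS reporter set. Dosing 24 h; DMSO negative control.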

[16] = molecular target: Retinoic acid receptor RXR-alpha (Homo sapiens) (UniProt P19793); experiment: ATG_RXRa_TRANS: Attagene TRANS-FACTORIAL HepG2 Assay for human Retinoid X Receptor alpha (RXRa) (AID 2283012; active = hit-call score of the fitted dose curve at least 0.9, where 1 is the maximum)
Chain of Retinoic acid receptor RXR-alpha (Homo sapiens) (P19793 whole entry, looked up, the tested form may be a part): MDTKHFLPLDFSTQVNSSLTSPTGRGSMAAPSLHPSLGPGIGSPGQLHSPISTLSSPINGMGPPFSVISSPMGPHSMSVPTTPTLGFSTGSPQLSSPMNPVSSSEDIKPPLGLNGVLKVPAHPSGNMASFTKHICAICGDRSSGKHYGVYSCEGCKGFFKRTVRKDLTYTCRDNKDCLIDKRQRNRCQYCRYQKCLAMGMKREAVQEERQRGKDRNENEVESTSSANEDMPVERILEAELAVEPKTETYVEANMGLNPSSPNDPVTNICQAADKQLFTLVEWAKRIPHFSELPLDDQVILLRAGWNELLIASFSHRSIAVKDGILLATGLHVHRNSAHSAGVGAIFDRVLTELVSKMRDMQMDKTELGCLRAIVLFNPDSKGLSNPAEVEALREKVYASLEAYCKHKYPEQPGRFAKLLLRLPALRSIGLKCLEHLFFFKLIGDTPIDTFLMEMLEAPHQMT
In short: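 Read-out: fluorescent reporter-transcript fragments quantified by capillary electrophoresis after RT-PCR. Transiently transfected HepG2 cells carrying GAL4-UAS reporters and NR-GAL4 chimeras were exposed to chemical for 24 h; activity scored as increase over DMSO.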

[17] = molecular target: Retinoic acid receptor alpha (Homo sapiens) (UniProt P10276); experiment: ATG_RARa_TRANS: Attagene TRANS-FACTORIAL HepG2 Assay for human Retinoic Acid Receptor alpha (RARa) (AID 2283005; active = hit-call score of the fitted dose curve at least 0.9, where 1 is the maximum)
Chain of Retinoic acid receptor alpha (Homo sapiens) (P10276 whole entry, looked up, the tested form may be a part): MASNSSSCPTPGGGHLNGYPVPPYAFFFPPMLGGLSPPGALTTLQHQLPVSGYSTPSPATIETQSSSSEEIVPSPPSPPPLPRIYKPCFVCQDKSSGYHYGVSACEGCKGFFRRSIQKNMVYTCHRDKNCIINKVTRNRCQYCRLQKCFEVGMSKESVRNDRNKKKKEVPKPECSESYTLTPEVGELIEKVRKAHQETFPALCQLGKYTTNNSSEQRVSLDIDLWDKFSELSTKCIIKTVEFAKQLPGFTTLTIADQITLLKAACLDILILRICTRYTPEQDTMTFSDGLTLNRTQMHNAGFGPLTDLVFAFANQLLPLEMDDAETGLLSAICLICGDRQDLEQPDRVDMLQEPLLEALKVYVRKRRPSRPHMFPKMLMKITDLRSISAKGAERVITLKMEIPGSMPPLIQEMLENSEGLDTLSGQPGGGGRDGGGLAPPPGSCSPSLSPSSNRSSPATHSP
In short: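 HepG2 cells transiently transfected with multiple reporter units expressing chimeric RARα-GAL4 fusion, with GAL4-UAS-driven reporters. After 24 h compound exposure, reporter mRNA induction quantified by RT-PCR and capillary electrophoresis with fluorescent labeling; gain-of-signal fitted relative to DMSO control.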

[18] = molecular target: human RAR-related Orphan Receptor beta (RORb), RORB (gene 6096) (UniProt Q92753); experiment: ATG_RORb_TRANS: Attagene TRANS-FACTORIAL HepG2 Assay for human RAR-related Orphan Receptor beta (RORb) (AID 2283010; active = hit-call score of the fitted dose curve at least 0.9, where 1 is the maximum)
Chain of human RAR-related Orphan Receptor beta (RORb), RORB (gene 6096) (Q92753 whole entry, looked up, the tested form may be a part): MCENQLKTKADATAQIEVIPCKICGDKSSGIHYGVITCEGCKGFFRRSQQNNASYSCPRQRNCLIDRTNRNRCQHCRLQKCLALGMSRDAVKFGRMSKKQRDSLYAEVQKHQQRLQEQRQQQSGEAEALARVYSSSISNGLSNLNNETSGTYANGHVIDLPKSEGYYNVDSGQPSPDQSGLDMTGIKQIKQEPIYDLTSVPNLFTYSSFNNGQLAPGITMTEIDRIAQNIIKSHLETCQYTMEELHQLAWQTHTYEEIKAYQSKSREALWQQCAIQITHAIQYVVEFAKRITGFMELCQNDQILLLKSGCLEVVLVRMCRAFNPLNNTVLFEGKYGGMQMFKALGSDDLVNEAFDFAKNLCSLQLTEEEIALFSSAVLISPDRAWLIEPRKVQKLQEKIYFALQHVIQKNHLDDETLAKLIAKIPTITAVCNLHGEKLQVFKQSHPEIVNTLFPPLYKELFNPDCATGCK
In short: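 HepG2, transient MRTU transfection (GAL4-UAS reporters, exogenous NR-Gal4 chimeras); 24 h compound exposure; total RNA → RT-PCR → 6-FAM primer extension → HpaI digest → CE fluorescence. Positive direction vs DMSO baseline.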

[19] = BSK_3C_VCAM1: BioMAP Diversity Plus: 3C Assay for Vascular cell adhesion molecule 1 (VCAM1) Biomarker Activity (AID 2282999); settings: BioMAP 3C HUVEC, VCAM1 ELISA, cytokine-stimulated; actives raise or lower the signal
In short: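 Vascular primary endothelium (human umbilical vein) was exposed to chemicals and assayed 24 h later. VCAM-1 levels came from ELISA, with DMSO serving as baseline for bidirectional fitting.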

[20] = molecular target: human Retinoic Acid Receptor beta (RARb), RARB (gene 5915) (UniProt P10826); experiment: ATG_RARb_TRANS: Attagene TRANS-FACTORIAL HepG2 Assay for human Retinoic Acid Receptor beta (AID 2283004; active = hit-call score of the fitted dose curve at least 0.9, where 1 is the maximum)
Chain of human Retinoic Acid Receptor beta (RARb), RARB (gene 5915) (P10826 whole entry, looked up): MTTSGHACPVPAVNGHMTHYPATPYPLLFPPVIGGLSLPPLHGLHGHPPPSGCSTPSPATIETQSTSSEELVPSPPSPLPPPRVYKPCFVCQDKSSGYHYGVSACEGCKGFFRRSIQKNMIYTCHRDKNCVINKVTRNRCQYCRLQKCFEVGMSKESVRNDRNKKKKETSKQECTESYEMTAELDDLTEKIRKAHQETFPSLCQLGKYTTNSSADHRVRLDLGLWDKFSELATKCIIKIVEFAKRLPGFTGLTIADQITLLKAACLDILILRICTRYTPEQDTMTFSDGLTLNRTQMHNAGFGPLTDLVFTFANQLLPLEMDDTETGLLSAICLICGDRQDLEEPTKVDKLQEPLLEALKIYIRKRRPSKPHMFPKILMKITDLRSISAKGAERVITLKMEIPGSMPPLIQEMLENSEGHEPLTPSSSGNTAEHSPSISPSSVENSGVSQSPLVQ
In short: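 Transient transfection of HepG2 with multiple reporter units → chemical dosing, 24 h → total RNA isolation → RT with oligo(dT) → reporter-specific PCR, 6-FAM primer extension, HpaI digest → capillary electrophoresis. Positive direction vs DMSO control.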

Measured: AC50

O=S(=O)(O)C(F)(F)C(F)(F)C(F)(F)C(F)(F)F
not listed: [17] | [18] | [19] | [20]
inactive: all other assays above

Oc1c(Cl)c(Cl)c(Cl)c(Cl)c1Cl
active: [1] 50 µM and 91.9 µM | [2] 9.11 µM | [3] 13.7 µM and 12.5 µM and 2.62 µM | [4] 31.1 µM and 11.4 µM and 73.1 µM | [5] 51 µM | [6] 26.9 µM | [7] 13.5 µM and 10.7 µM | [8] 17 µM and 9.54 µM | [12] 15.4 µM and 14.7 µM | [13] 4.28 µM and 2.53 µM and 7.91 µM | [14] 13.8 µM and 3.3 µM
inactive: [1] | [2] | [5] | [6] | [9] | [17] | [14] | [15] | [18] | [16]

CO/C=C(/C(=O)OC)c1ccccc1COc1cccc(C(F)(F)F)n1
active: [3] 5.41 µM | [4] 11.5 µM | [6] 10.4 µM | [7] 36.9 µM | [19] 20 µM | [8] 16.5 µM | [12] 1.82 µM | [13] 5.74 µM | [14] 0.264 µM
inactive: [1] | [2] | [5] | [15] | [16]

CCC(C)c1cc([N+](=O)[O-])cc([N+](=O)[O-])c1O (stereo unspecified)
active: [3] 14.1 µM | [4] 16.4 µM | [7] 9.09 µM | [8] 11.3 µM | [9] 49.6 µM | [12] 8.95 µM | [13] 17.3 µM | [14] 26.9 µM
not listed: [18] | [19] | [20]
inactive: all other assays above

Clc1ccc(Cl)cc1
not listed: [17] | [19]
inactive: all other assays above

O=C(O)C(F)(F)C(F)(F)C(F)(F)C(F)(F)C(F)(F)C(F)(F)C(F)(F)C(F)(F)C(F)(F)F
active: [3] 59.6 µM and 12.3 µM and 24.7 µM | [4] 45.5 µM and 50 µM | [5] 46.9 µM and 69.4 µM | [6] 51.8 µM and 50.7 µM | [7] 46.2 µM and 51.4 µM | [8] 29.9 µM and 49.3 µM and 51.1 µM | [9] 33.4 µM and 24.7 µM and 23.9 µM | [12] 36.3 µM and 46.6 µM and 45.4 µM | [13] 52.1 µM and 12.9 µM | [14] 45.7 µM and 60.9 µM | [15] 33.4 µM
inactive: [1] | [2] | [4] | [5] | [6] | [7] | [10] | [20] | [17] | [14] | [15] | [18] | [16]

O=C(N[C@H]1CN2CCC1CC2)c1cc2ccoc2cn1
not listed: [10] | [13] | [15] | [16] | [17] | [18] | [20]
inactive: all other assays above

Cc1ccc(O)c(C)c1
active: [3] 7.51 µM
not listed: [14] | [15] | [16] | [17] | [19]
inactive: all other assays above

CC#Cc1cc(C)nc(Nc2ccccc2)n1
active: [3] 56.5 µM | [9] 0.606 µM | [12] 17.9 µM | [13] 6.26 µM
not listed: [11] | [15] | [17] | [18] | [19] | [20]
inactive: all other assays above

C1CC2OC2CC1C1CO1 (stereo unspecified)
active: [3] 123 µM
inactive: [1] | [2] | [4] | [5] | [6] | [7] | [19] | [8] | [12]

CC(C)(O)C(=O)Nc1ccc([N+](=O)[O-])c(C(F)(F)F)c1
active: [3] 45.1 µM and 15.9 µM and 54.5 µM | [4] 38.9 µM | [14] 21.2 µM
inactive: [1] | [3] | [4] | [5] | [6] | [7] | [8] | [9] | [12] | [14] | [15] | [18] | [16]

CCSC(=O)N(CC)C1CCCCC1
inactive: [1] | [2] | [3] | [4] | [6] | [7] | [19] | [8] | [12] | [13] | [14]

O=NN(c1ccccc1)c1ccccc1
active: [3] 78.9 µM | [12] 6.14 µM | [14] 29.9 µM
inactive: [1] | [4] | [5] | [6] | [7] | [8] | [9] | [10] | [13]
